An excerpt weighted towards active compounds, which were near 1.6% of everything screened.
KCNQ2 block: inhibitors of rat KCNQ2 potassium channel; CHO-K1 KCNQ2, FluxOR thallium flux, 20 min; stronger effect = lower value; O88943; 310,000 compounds, 1.1% hits; B-score at 10 µM;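 active = fluorescence ratio B-score at most minus 3 library SDs, with starting brightness B-score within 2 library SDs, cut at about -5.5 in these data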
Target sequence (O88943 whole entry, looked up): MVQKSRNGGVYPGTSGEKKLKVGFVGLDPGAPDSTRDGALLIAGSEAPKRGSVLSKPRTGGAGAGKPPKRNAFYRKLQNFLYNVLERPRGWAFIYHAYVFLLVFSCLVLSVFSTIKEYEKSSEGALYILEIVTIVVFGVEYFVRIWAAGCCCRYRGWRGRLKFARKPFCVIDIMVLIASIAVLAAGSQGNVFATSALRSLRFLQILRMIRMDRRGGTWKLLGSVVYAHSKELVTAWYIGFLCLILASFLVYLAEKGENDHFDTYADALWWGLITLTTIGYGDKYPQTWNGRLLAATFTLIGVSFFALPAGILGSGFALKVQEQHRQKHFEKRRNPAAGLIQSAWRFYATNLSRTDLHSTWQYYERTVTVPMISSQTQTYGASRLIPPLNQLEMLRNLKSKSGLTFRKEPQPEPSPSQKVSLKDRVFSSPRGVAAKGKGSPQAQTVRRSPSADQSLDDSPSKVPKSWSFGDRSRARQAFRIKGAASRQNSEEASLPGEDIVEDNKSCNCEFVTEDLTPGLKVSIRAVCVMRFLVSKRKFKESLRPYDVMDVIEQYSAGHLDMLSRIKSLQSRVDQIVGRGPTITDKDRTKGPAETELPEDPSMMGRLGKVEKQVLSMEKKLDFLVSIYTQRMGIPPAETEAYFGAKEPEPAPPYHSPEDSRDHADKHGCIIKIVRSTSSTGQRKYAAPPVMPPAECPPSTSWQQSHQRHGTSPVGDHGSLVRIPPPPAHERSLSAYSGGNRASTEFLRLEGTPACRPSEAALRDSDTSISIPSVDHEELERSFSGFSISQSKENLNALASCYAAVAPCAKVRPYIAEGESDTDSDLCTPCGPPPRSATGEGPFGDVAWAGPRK
KCNQ2 enhance: KCNQ2 (rat) channel potentiation. O88943. CHO-K1 KCNQ2, FluxOR thallium flux fluorescence; stronger effect = higher value. B-score at 10 µM. 310,000 compounds, 0.54% hits;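 active = fluorescence ratio B-score at least 3 SD of library B-scores, with initial fluorescence B-score within 3 of them, cut at about 5.3 in these data; same plate scores as AID 2156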;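 note: B-score of peak minus minimum over baseline fluorescence ratio after K+ and Tl+ stimulus; positive B-score means potentiation of KCNQ2 with more thallium influx and brighter signal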
Kir21 conf inh: confirmation of mouse Kir2.1 potassium channel inhibitors; 2,300 compounds, 41% hits; Kir2.1-expressing cells, FluxOR thallium flux fluorescence; stronger effect = lower value; shares compounds with KCNQ2 enhance; AID 2032; Tl flux remaining, % of negative control (stronger effect = lower value), % at 10 µM;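 active = Primary-screen hit whose thallium flux fell at least 3 control SD below untreated wells in both duplicates, with normal baseline fluorescence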;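 note: 0% = blank wells without stimulus and 100% = stimulated no-compound controls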
HEK293 Tl flux: counter-screen for Kir2.1 inhibitors: effect in parental HEK293 cells | FluxOR thallium flux fluorescence; 0% = unstimulated blank wells | FluxOR signal as % of negative control (100 = no effect), % at 10 µM | shares compounds with KCNQ2 enhance | 2,300 compounds, 19% hits | AID 2105;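 active = dye signal at least 3 control SD above or below untreated wells in both duplicates, raw fluorescence within 3, either direction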;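 note: percent is based on the flux ratio of peak minus minimum fluorescence over baseline F0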
CHO-K1 Tl ctr: counter-screen for KCNQ2 potentiators: effect in parental CHO-K1 cells. activity increase over 3SD of controls, % at 10 µM. AID 2282. 1,200 compounds, 43% hits. shares compounds with KCNQ2 enhance. FluxOR thallium flux fluorescence; zero = vehicle mean+3SD, 100% = vehicle-minus-blank window;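 active = signal rise of at least 3 SD above the untreated control mean, in both duplicate wells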;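 note: counter screen of KCNQ2 potentiator hits so any rise reflects channel-independent effects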
KCNQ1 pot spec: selectivity of KCNQ2 potentiators: effect on human KCNQ1 | AID 2283 | 1,200 compounds, 28% hits | CHO KCNQ1 stable, FluxOR thallium flux fluorescence; beyond 3SD, as % of vehicle-control signal | shares compounds with KCNQ2 enhance | activation over 3SD threshold, % at 10 µM;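 active = fluorescence ratio rise of at least 3 SD of vehicle wells above their mean, in both replicate wells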;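 note: 0% = vehicle mean plus 3 SD and 100% = vehicle minus unstimulated blank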
KCNQ2 pot conf: rat KCNQ2 channel potentiator confirmation. 1,200 compounds, 68% hits. shares compounds with KCNQ2 enhance. CHO-KCNQ2 cells, FluxOR thallium flux fluorescence. potentiation, less the hit threshold, % at 10 µM;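 active = fluorescence ratio rising 3 SD or more over the vehicle control mean in both replicates, plus primary screen hit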;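 note: peak minus minimum thallium fluorescence divided by baseline after K/Tl stimulus; 0% = vehicle mean plus 3 SD and 100% = vehicle minus unstimulated blank difference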
Kir21 spec: tests whether KCNQ2 potentiators also affect mouse Kir2.1. shares compounds with KCNQ2 enhance. 1,200 compounds, 2% hits. activity over 3SD threshold, % at 10 µM. HEK293 Kir2.1, FluxOR thallium flux fluorescence;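 active = fluorescence ratio rise of at least 3 SD above the vehicle-control mean, seen in both replicates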;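 note: 0% = vehicle mean plus 3 SD and 100% = vehicle minus no-stimulus blank window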
KCNQ2 W236L MoA: KCNQ2 potentiators acting on retigabine-insensitive rat KCNQ2 W236L mutant | CHO KCNQ2-W236L, automated patch clamp current | current increase over 3SD of negative controls (%), stronger effect = higher value, % at 25 µM | shares compounds with KCNQ2 enhance | 940 compounds, 10% hits | AID 2558;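 active = current increase at least 3 SD of the untreated controls above them in both duplicate recordings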
The depositor's hits bear a star; i = inactive; . = no result shown.

SMILES | KCNQ2 block | KCNQ2 enhance | Kir21 conf inh | HEK293 Tl flux | others
Cc1cccc(C)c1NC(=O)CNC(=O)CCC(=O)c1cccs1 | i | 0.64 | . | .
Cc1sc2nc(C(C)C)nc(SCC(=O)N3CCOCC3)c2c1C | i | 12* | i | i | CHO-K1 Tl ctr=5.3*;KCNQ1 pot spec=-18;KCNQ2 pot conf=34*;Kir21 spec=-38;KCNQ2 W236L MoA=i
CCOC(=O)c1cc(NC(=O)c2ccccc2)c(=O)n2c1oc1ccccc12 | i | 1.2 | . | .
C=C1CCC(C)C(C)(CCC2=CCOC2=O)C/C=C\C=C/1C(=O)O (stereo not given) | i | . | . | .
Cc1nc(N)sc1-c1csc(Nc2ccc(Cl)cn2)n1 | i | 0.76 | . | .
O=C(Nc1cccc(-n2cnnn2)c1)c1ccc(OC(F)(F)F)cc1 | i | 2.4 | . | .
COc1ccc(CN(C)CC2CCCN(CCc3ccc(F)cc3)C2)cc1OC (stereo not given) | i | . | 62%* | i
CCOC(=O)c1cc(S(=O)(=O)N2CCN(c3ccccc3OC)CC2)cn1C | i | 0.21 | . | .
O=C(NC(=S)Nc1cccc(Cl)c1N1CCCCC1)c1cccs1 | i | 2.2 | . | .
Cc1ccccc1NC(=O)CSc1nc2ccccc2c(=O)n1C | i | 0.07 | . | .
CCCCn1c(-c2csc3ccccc23)n[nH]c1=S | i | 0.12 | . | .
O=C(O)[C@H](Cc1ccccc1)NC(=O)N1CCN(c2ccc(F)cc2)CC1 | i | 2.1 | . | .
CC(NC(=O)NC1CCCCC1)c1ccc2c(c1)OCO2 (stereo not given) | i | 21* | i | i | CHO-K1 Tl ctr=12*;KCNQ1 pot spec=-24;KCNQ2 pot conf=62*;Kir21 spec=-34;KCNQ2 W236L MoA=i
COc1ccc(CN2CCSCC2)c(C)c1C | i | 0.89 | . | .
C=CCOc1ccc(CNc2ccc(NC(=O)CCC)cc2)cc1OCC | i | 1.7 | . | .
CN1CCN(c2ccccc2NC(=O)Cc2ccc(Cl)cc2)CC1 | i | 1.9 | . | .
Cc1ccc(C(C)NC(=S)NC2CCCCC2)cc1C (stereo not given) | i | 25* | i | i | CHO-K1 Tl ctr=-30;KCNQ1 pot spec=8.7*;KCNQ2 pot conf=103*;Kir21 spec=-51;KCNQ2 W236L MoA=i
CCC[C@H]1COCCS(=O)(=O)N1Cc1ccc(Br)cc1 | i | 0.37 | i | 128%*
O=C(NC(=S)N1CCc2ccccc21)c1ccccc1Cl | i | 8.9* | i | i | CHO-K1 Tl ctr=14*;KCNQ1 pot spec=-12;KCNQ2 pot conf=62*;Kir21 spec=-14;KCNQ2 W236L MoA=i
CCN(CC)CCCNc1nc2ccccc2c2nc(-c3ccncc3)nn12 | i | 0.98 | . | .
CCOC(=O)N1CCN(C(=O)COC(=O)CSc2ccc([N+](=O)[O-])cc2)CC1 | i | 0.05 | . | .
O=C(Nc1cnn(C23CC4CC(CC(C4)C2)C3)c1)c1cc(-c2ccccc2)on1 | i | 0.83 | . | .
CC(=O)N1CCN(C(=O)c2ccc(S(=O)(=O)Nc3cccc(C(F)(F)F)c3)cc2)CC1 | i | 0.66 | i | i
CCCCCc1ccc(CC(=O)Nn2c(C)nc3ccccc3c2=O)cc1 | i | 15* | i | i | CHO-K1 Tl ctr=10*;KCNQ1 pot spec=-8;KCNQ2 pot conf=93*;Kir21 spec=-40;KCNQ2 W236L MoA=i
COc1ccc(C)cc1NC(=O)CCCNC(=O)Cn1cnc2sc(C)c(C)c2c1=O | i | . | . | .
SMILES | KCNQ2 block | KCNQ2 enhance | Kir21 conf inh | HEK293 Tl flux | others
CCCc1nc2oc3c(NCCN(C)C)ncnc3c2c2c1CCCC2 | i | 5.4* | i | i | CHO-K1 Tl ctr=-16;KCNQ1 pot spec=-4;KCNQ2 pot conf=51*;Kir21 spec=-57;KCNQ2 W236L MoA=i
COc1cc(CNCc2ccccn2)ccc1OCc1ccc(Cl)cc1Cl | i | . | 26%* | i
Cc1cccc(C(=O)NNC(=O)c2ccccc2)c1 | i | 0.1 | . | .
Cc1ccc(C)c(NC(=O)c2ccc(S(=O)(=O)C(F)F)cc2)c1 | i | . | . | .
COc1ccccc1NS(=O)(=O)c1cc(C(=O)NCc2ccco2)ccc1C | i | . | . | .
COc1ccc(CN2C(=O)CN=C2Nc2cc(C)ccc2C)cc1 | i | 15* | i | i | CHO-K1 Tl ctr=0.6*;KCNQ1 pot spec=9.2*;KCNQ2 pot conf=-33;Kir21 spec=-41
CCCCN1C(=O)C(=Nc2cccc3cnccc23)c2ccccc21 | i | . | 36%* | i
Cc1cc2c(ncn2C(C)C)c(NS(=O)(=O)c2ccc(F)cc2)c1C | i | 5.3* | i | i | CHO-K1 Tl ctr=-15;KCNQ1 pot spec=9.7*;KCNQ2 pot conf=4.3*;Kir21 spec=-41;KCNQ2 W236L MoA=i
CCOCCCNC(C(=O)Nc1ccc(OC)c(Cl)c1)c1ccccc1 (stereo not given) | i | . | . | .
O=C(O)c1cccc(NC2=C(Cl)C(=O)c3ccccc3C2=O)c1 | -7.6* | -7.6 | 38%* | i
COC(=O)c1ccc(NC(=O)C2CC3CCC2C3)cc1 (stereo not given) | i | 1.2 | . | .
O=C(C[n+]1cccc2ccccc21)c1ccc(Br)cc1 | i | 0.78 | . | .
COc1cccc(CN(CC(=O)NCc2ccccc2)C(=O)c2csnn2)c1 | i | 0.04 | . | .
O=C(c1cc(-c2cccnc2)nc2ccc(Cl)cc12)N1CCN(S(=O)(=O)c2cccs2)CC1 | i | . | . | .
Cc1c(C)n(Cc2ccccc2)c2ccc(C(=O)NCCN3CCOCC3)cc12 | i | 0.84 | . | .
O=c1c2ccccc2[nH]c(=S)n1Cc1ccccc1 | i | 0.43 | . | .
CC(C)CC(=O)Nc1ccc(-c2nnn(CC(=O)NCc3ccco3)n2)cc1 | i | . | . | .
Cn1c(=O)c2[nH]c(N3CCN(c4ccccc4)CC3)nc2n(C)c1=O | i | 2.4 | . | .
CCOc1cc(C(c2c(C)[nH][nH]c2=O)c2c(C)[nH][nH]c2=O)ccc1OCc1ccc([N+](=O)[O-])cc1 | i | . | i | i
Cc1onc(-c2ccccc2)c1C(=O)NC(=S)Nc1sc2c(c1C#N)CCCC2 | i | 2.6 | . | .
COc1ccccc1CN1[C@@H](CC(C)=O)c2cc(C(F)(F)F)ccc2S1(=O)=O | i | 0.01 | . | .
C=CCOc1ccc(/C=C/C(=O)OCC(=O)N(C)C2CCS(=O)(=O)C2)cc1 (stereo not given) | i | . | . | .
O=C(NCc1ccco1)c1ccc(-c2ccc(Cl)cc2)o1 | i | . | . | .
O=C(NCCCN1CCCC1=O)c1ccc(Cl)c(Cl)c1 | i | 0.45 | . | .
Oc1c(Br)cc(Br)cc1/C=N/c1nc2c(s1)CCCC2 | i | 8.7* | i | i | CHO-K1 Tl ctr=48*;KCNQ1 pot spec=-6;KCNQ2 pot conf=26*;Kir21 spec=-46;KCNQ2 W236L MoA=4.4%*
CC(=O)n1ccnc1 | i | . | . | .
